Reference: the supplement of paper PMC8975748
Counter-ions that a name gives are not always drawn.

These molecules were tested on Saccharomyces cerevisiae BY4741 SeMeCo community (assay: z-score of subpopulation abundance vs DMSO median, subpopulation auxotrophic for HU; higher = larger share of this subpopulation than in DMSO controls). Settings: 10 µM; 24 h; SM minimal medium; subpopulation (auxotrophy): HU.
Procedure: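 Fluorescent four-plasmid SeMeCo (self-establishing metabolically cooperating S. cerevisiae BY4741 community; plasmids pH-mRuby2, pL-mWasabi, pU-eCFP, pM-TagRFP657) was grown 24 h in minimal SM medium with each Selleck FDA-approved drug at 10 µM in 384-well plates. Cells were fixed and imaged by high-content confocal microscopy. For each auxotrophic subpopulation (and the prototroph), a z-score gives the deviation from the DMSO vehicle-control population median.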

Structure (SMILES)	z-score of subpopulation abundance
CO/N=C(\C(=O)N[C@@H]1C(=O)N2C(C(=O)O)=CCS[C@H]12)c1csc(N)n1 [Ceftizoxime sodium]	-0.68
CCOC(=O)OC(C)OC1=C(C(=O)Nc2ccccn2)N(C)S(=O)(=O)c2ccccc21 (stereo not given) [Ampiroxicam]	-0.62
CC(N)C12CC3CC(CC(C3)C1)C2 (stereo not given) [Rimantadine]	1.15
Oc1ccc(C2CNCCc3c2cc(O)c(O)c3Cl)cc1 (stereo not given) [Fenoldopam mesylate]	-0.06
CCN(CC)CCOC(=O)c1ccc(N)cc1 [Procaine HCl]	-0.49
C[C@@H]1CN(c2c(F)c(N)c3c(=O)c(C(=O)O)cn(C4CC4)c3c2F)C[C@H](C)N1 [Sparfloxacin]	-0.11
C[N+](C)(C)CCO.[Cl-] [Choline Chloride]	-0.41
COc1cccc(CCc2ccccc2OCC(CN(C)C)OC(=O)CCC(=O)O)c1 (stereo not given) [Sarpogrelate hydrochloride]	-0.27
C[N+]1(C)CCC(=C(c2ccccc2)c2ccccc2)CC1 [Diphemanil Methylsulfate]	-0.13
CCCC(=O)OCOC(=O)C1=C(C)NC(C)=C(C(=O)OC)C1c1cccc(Cl)c1Cl (stereo not given) [Clevidipine Butyrate]	-5.62
O=C(O[C@H]1CN2CCC1CC2)N1CCc2ccccc2[C@@H]1c1ccccc1 [Solifenacin succinate]	0.28
CCOC(=O)C1=C(C)NC(C)=C(C(=O)OC)C1c1cccc(Cl)c1Cl (stereo not given) [Felodipine]	-6.8
CCCCCOc1ccc(-c2cc(-c3ccc(C(=O)N[C@H]4C[C@@H](O)[C@@H](O)NC(=O)[C@@H]5[C@@H](O)[C@@H](C)CN5C(=O)[C@H]([C@H](O)CC(N)=O)NC(=O)[C@H]([C@H](O)[C@@H](O)c5ccc(O)c(OS(=O)(=O)O)c5)NC(=O)[C@@H]5C[C@@H](O)CN5C(=O)[C@H]([C@@H](C)O)NC4=O)cc3)no2)cc1 [Micafungin Sodium]	13.2
CC[C@H]1OC(=O)[C@H](C)[C@@H](O[C@H]2C[C@@](C)(OC)[C@@H](O)[C@H](C)O2)[C@H](C)[C@@H](O[C@@H]2O[C@H](C)C[C@H](N(C)C)[C@H]2O)[C@](C)(O)C[C@@H](C)C(=O)[C@H](C)[C@@H](O)[C@]1(C)O [Erythromycin]	-0.18
COc1ccc(NS(=O)(=O)c2ccc(N)cc2)nn1 [Sulfamethoxypyridazine]	-0.08
CC[C@@H]1/C=C(\C)C[C@H](C)C[C@H](OC)[C@H]2O[C@@](O)(C(=O)C(=O)N3CCCC[C@H]3C(=O)O[C@H](/C(C)=C/[C@@H]3CC[C@H](Cl)[C@H](OC)C3)[C@H](C)[C@@H](O)CC1=O)[C@H](C)C[C@@H]2OC [Pimecrolimus]	-0.6
O=C(O)c1cn(-c2ccc(F)cc2)c2cc(N3CCNCC3)c(F)cc2c1=O [Sarafloxacin HCl]	0.4
COc1ccc2[nH]c([S+]([O-])Cc3ncc(C)c(OC)c3C)nc2c1 (stereo not given) [Omeprazole]	0.46
CC[C@H](C)C(=O)O[C@H]1C[C@@H](C)C=C2C=C[C@H](C)[C@H](CC[C@@H]3C[C@@H](O)CC(=O)O3)[C@H]21 [Lovastatin]	0.59
Cn1c(=O)c2[nH]cnc2n(C)c1=O [Aminophylline]	-0.5

Structure (SMILES)	z-score of subpopulation abundance
O=C(c1ccccc1)c1ccc2n1CCC2C(=O)O (stereo not given) [Ketorolac tromethamine salt]	-0.79
CN(C)CCc1c[nH]c2ccc(C[C@H]3COC(=O)N3)cc12 [Zolmitriptan]	-1.01
CCCCCCCCCCCCCCCC[N+](C)(C)C [Cetrimonium Bromide (CTAB)]	12.8
COc1cccc2c1C(=O)c1c(O)c3c(c(O)c1C2=O)CC(O)(C(=O)CO)CC3OC1CC(N)C(O)C(C)O1 (stereo not given) [Doxorubicin (Adriamycin) HCl]	8.36
Nc1ccc(S(=O)(=O)Nc2ncccn2)cc1 [Sodium sulfadiazine]	-0.58
CCn1cc(C(=O)O)c(=O)c2cc(F)c(N3CCNCC3)cc21 [Norfloxacin]	-0.03
N=C(N)NC(=O)c1nc(Cl)c(N)nc1N [Amiloride HCl dihydrate]	-2.8
CS(=O)(=O)c1ccc([C@@H](O)[C@@H](CF)NC(=O)C(Cl)Cl)cc1 [Florfenicol]	0
CNCC[C@@H](Oc1ccccc1C)c1ccccc1 [Atomoxetine HCl]	-0.99
COC(=O)Nc1nc2cc(C(=O)c3ccccc3)ccc2[nH]1 [Mebendazole]	1.39
C/C(=C\C(=O)OCCCCCCCCC(=O)O)C[C@@H]1OC[C@H](C[C@@H]2O[C@H]2[C@@H](C)[C@H](C)O)[C@@H](O)[C@H]1O [Mupirocin calcium]	1.13
C=C1c2cccc(O)c2C(O)=C2C(=O)[C@]3(O)C(O)=C(C(N)=O)C(=O)[C@@H](N(C)C)[C@@H]3[C@@H](O)[C@H]12 [Methacycline HCl]	-0.49
CC#C[C@]1(O)CC[C@H]2[C@@H]3CCC4=CC(=O)CCC4=C3[C@@H](c3ccc(N(C)C)cc3)C[C@@]21C [Mifepristone]	0.29
CC1(C)S[C@@H]2[C@H](NC(=O)[C@H](N)c3ccccc3)C(=O)N2[C@H]1C(=O)O [Ampicillin sodium]	0.1
CCCCOC(=O)c1ccc(O)cc1 [Butylparaben]	-1.93
Cc1nnc(SCC2=C(C(=O)O)N3C(=O)[C@@H](NC(=O)Cn4cc(Cl)c(=O)c(Cl)c4)[C@H]3SC2)s1 [Cefazedone]	-0.74
Cc1cc(-c2ccc(/N=N/c3ccc4c(S(=O)(=O)O)cc(S(=O)(=O)O)c(N)c4c3O)c(C)c2)ccc1/N=N/c1ccc2c(S(=O)(=O)O)cc(S(=O)(=O)O)c(N)c2c1O [Evans Blue]	10.3
COC(=O)Nc1nc2cc(C(=O)c3ccc(F)cc3)ccc2[nH]1 [Flubendazole]	0.34
N[C@@H](CCC(=O)O)C(=O)O [(S)-Glutamic acid]	-0.75
CCOc1cc(NC(C)=O)ccc1C(=O)OC [Ethopabate]	-0.22
